GDH-TPI counter: GDH-TPI coupled enzyme inhibition counter-screen. inhibition, % at 4.8 µM. GDH-TPI coupled enzyme counterscreen, NADH absorbance. 360,000 compounds, 1.2% hits; in the data active = inhibition above about 30%
PrP 5UTR inh: suppresses PrP 5' UTR mRNA reporter expression. cell-based PrP 5' UTR mRNA reporter, plate reader. inhibition, % (concentration not given with the values). 340,000 compounds, 0.35% hits; in the data active = inhibition above about 52%
PrPC surface inh: reduces human prion protein on the cell surface; P04156; cell surface PrPC, TR-FRET read-out; inhibition, % at 13.8 µM; 370,000 compounds, 0.43% hits; AID 720596; in the data active = inhibition above about 24%
PfHsp40 yeast: restores yeast growth despite PfHsp40 toxicity; S. cerevisiae expressing PfHsp40, growth rescue, ATP luminescence; growth rescue, % at 12.5 µM; 340,000 compounds, 0.68% hits; AID 504582; in the data active = growth rescue above about 28%, passing the limit was not always enough; inconclusive = no clear call, values can overlap the other calls;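 also: yeast W303a lacking pdr1 and pdr3 grown in galactose medium; growth measured after three days at 30 °C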
Mtb FBA inh: inhibitors of M. tuberculosis fructose-bisphosphate aldolase; P9WQA3; purified M. tuberculosis FBA, fluorescence read-out; inhibition, % at 1 µM; 360,000 compounds, 2.3% hits; AID 588726; in the data active = inhibition above about 27%
Target sequence (P9WQA3 whole entry, looked up): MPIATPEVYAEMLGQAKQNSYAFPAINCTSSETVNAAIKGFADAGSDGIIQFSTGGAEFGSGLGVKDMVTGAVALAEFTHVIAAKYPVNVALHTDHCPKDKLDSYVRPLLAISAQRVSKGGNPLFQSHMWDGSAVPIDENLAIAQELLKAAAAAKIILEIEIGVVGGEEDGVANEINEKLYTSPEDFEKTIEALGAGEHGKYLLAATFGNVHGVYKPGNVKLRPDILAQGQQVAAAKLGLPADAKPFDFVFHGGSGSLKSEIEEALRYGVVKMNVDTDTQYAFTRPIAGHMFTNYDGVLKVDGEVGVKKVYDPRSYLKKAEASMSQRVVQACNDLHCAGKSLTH
BJeLR lethal: BJeLR cell viability loss | BJeLR (HRASV12) viability, CellTiter-Glo ATP luminescence, 48 h | inhibition, % (concentration not given with the values) | 300,000 compounds, 0.17% hits | AID 1554; in the data active = inhibition above about 50%; inconclusive = no clear call, values can overlap the other calls
A number is an active result; 0 = inactive; ? = inconclusive; - = not tested or not shown; + = active, no number. Most compounds without a hit are left out; they make up all but 4.5% or so of the library.

SMILES | GDH-TPI counter | PrP 5UTR inh | PrPC surface inh | PfHsp40 yeast | Mtb FBA inh | BJeLR lethal
COC(=O)C1CN(Cc2cn(Cc3ccc(OC)cc3)nn2)CCS(=O)(=O)N1Cc1ccc(Cl)cc1 (stereo unspecified) | - | - | 0 | - | - | -
COC(=O)[C@@H](CC(C)C)CP(=O)(OC)[C@@H](C)NC(=O)OCc1ccccc1 (stereo partly specified) | - | - | 0 | - | - | -
O=C(Nc1ccc(F)cc1)C(=O)c1c(O)[nH]c2ccc([N+](=O)[O-])cc12 | 38 | - | - | 0 | 0 | 0
Cc1cnc(NC(=O)c2cc3c(s2)CCCC3)s1 | 0 | 0 | 0 | 0 | 0 | 0
Cc1ccc(Nc2cc(C)nc3ncnn23)cc1 | 0 | 0 | 0 | 0 | 0 | 0
O=[N+]([O-])c1ccccc1/C=N/Nc1nnc(-c2ccccc2)c(-c2ccccc2)n1 | 0 | 0 | 0 | 42 | 0 | 0
Brc1ccc(NC(c2ccccc2)c2ccncc2)cc1 (stereo unspecified) | 0 | 0 | 0 | 0 | 0 | 0
COc1cc(NC(=O)CSc2ccc(-c3ccccn3)nn2)cc(OC)c1 | 0 | 0 | 0 | 221 | 0 | 0
Cc1oc2c(c1C(=O)NCc1cccnc1)C(=O)c1ccccc1C2=O | - | - | - | - | - | 76
O=c1[nH]c(=O)n(Cc2ccccc2)c2nc(-c3cccs3)n(CCO)c12 | - | - | 0 | - | - | 0
CCN1C(=O)[C@H]2[C@@H](c3ccc(-c4ccc(F)cc4)c(OC)c3)N[C@@](C)(C(=O)OC)[C@H]2C1=O | 0 | 0 | 0 | 0 | 0 | 0
Cc1cccc(C(=O)Nc2ccc(S(=O)(=O)N3CCOCC3)cc2)c1[N+](=O)[O-] | 0 | 0 | 0 | 0 | 0 | 0
COc1ccccc1NC(=S)N/N=C/c1ccc(O)cc1 | 33 | 0 | 0 | 0 | 0 | 0
C=CCNc1sc(C(=O)C2CC2)c(N)c1C#N | 40 | 0 | 0 | 0 | 0 | -
CN(C)CCNC(=O)/C(=C/c1ccc(-c2cccc([N+](=O)[O-])c2)o1)NC(=O)c1ccccc1 | 0 | 0 | 0 | 0 | 0 | 0
Cc1cccn2c(=O)c3cc(C(=O)NCCN4CCOCC4)c(=N)n(CCN4CCOCC4)c3nc12 | 0 | 0 | 0 | 0 | 151 | 0
CC(=O)NC(C)C(=O)N1CCCC1C(=O)N1CCCC1C(=O)NC(C)C(=O)NC1C(=O)NC(CC(C)C)C(=O)NC2CCCCNC(=O)CCC(C(=O)NC(Cc3ccc(O)cc3)C(=O)O)NC(=O)C3CCC(=O)OCC(NC(=O)C4CCCN4C(=O)C(Cc4c[nH]c5ccccc45)NC2=O)C(=O)NC(CC(=O)OC1C)C(=O)NC(Cc1c[nH]c2ccccc12)C(=O)N3 (stereo unspecified) | - | - | 0 | - | - | -
COc1ccc(S[C@]2(C(=O)N3CCN(C(C)=O)CC3)CC(=O)N(C(=O)Nc3ccc(C)c(Cl)c3)[C@@H]2c2ccc(OC)cc2)cc1 | - | - | 0 | - | - | -
COc1ccccc1-c1cn[nH]c1-c1ccc(OCc2ccccc2)cc1O | 0 | 0 | 0 | 214 | 0 | 0
O=C(CSc1nnc(-c2cccs2)n1Cc1ccco1)Nc1ccc(OCc2ccccc2)cc1 | - | - | 0 | - | - | -
CCOC(=O)CSc1nnc(CNC(=O)c2cccc(C)c2)n1C | 0 | 0 | 0 | 47 | 0 | 0
S=C(NCc1ccc(Cl)cc1)Nc1ccc(Cl)cc1Cl | 0 | 0 | 0 | 0 | 0 | 0
CCOCCCn1c(-c2ccc(Cl)cc2)n[nH]c1=S | 0 | 0 | 0 | 0 | 0 | 0
Cn1c2ccccc2c2cc(/C=C(\NC(=O)c3ccccc3)C(=O)O)ccc21 | 35 | 0 | 0 | 0 | 0 | 0
Cc1ccc(/C=C2\SC(=O)N(CCC(=O)N3CCN(C)CC3)C2=O)cc1 | 35.3 | 0 | 0 | ? | 0 | 0
SMILES | GDH-TPI counter | PrP 5UTR inh | PrPC surface inh | PfHsp40 yeast | Mtb FBA inh | BJeLR lethal
CC#CC(=O)N[C@H]1CC[C@@]23CCCN2C(=O)CCC[C@H]3[C@H]1C | - | - | 0 | - | - | -
CN(C)c1ccc(C(=O)NC2CCCCN(Cc3ccc(Cl)cc3)C2=O)cc1 (stereo unspecified) | - | - | 0 | - | - | -
COC(=O)N/N=C/c1ccc(-c2ccccc2Cl)o1 | 35 | 0 | 0 | 0 | 0 | 0
COc1ccc(/C=C\C(=O)c2c(O)ccc3c(C)cc(=O)oc23)cc1 | 49.1 | 0 | 0 | 0 | 0 | 0
Cc1csc(NC(=O)c2sc3nc(-c4cccs4)ccc3c2N)n1 | - | - | - | - | - | 0
CC(/C=N/NC(=O)c1n[nH]c2c1CCC2)=C\c1ccccc1 | 31.5 | 0 | 0 | 0 | 0 | 0
COc1cc(NC(=O)c2ccc3c(c2)OCCO3)ccc1NC(=O)c1cccs1 | 0 | 0 | 0 | 71 | 0 | -
N/C(=N\N=C\c1cccs1)SC1CC(=O)N(c2ccc(Br)cc2)C1=O (stereo unspecified) | 31.6 | 0 | 0 | 0 | 0 | 0
COc1ccc(N/N=C(/N=Nc2nc(C)cc(=O)[nH]2)c2ccccc2)cc1 | 0 | 0 | 0 | 0 | 0 | 67.3
COc1cccc(-c2c(NC(=O)c3ccco3)oc3ccc(Cl)cc3c2=O)c1 | 35.9 | 0 | 0 | 0 | 0 | 0
c1cn2c(-c3ccoc3)cncc2n1 | 0 | - | 0 | - | 0 | -
O=C(N/N=C/C=C\c1cccc([N+](=O)[O-])c1)c1ccccn1 | 34.3 | 0 | 0 | 0 | 0 | 0
CCc1ccc(OCCNC(=O)c2ccco2)cc1 | 0 | 0 | 0 | 0 | 0 | 0
CC1(C(=O)Nc2ccc3c(c2)OCO3)Cc2c(-c3ccc4c(c3)OCO4)ccnc2O1 (stereo unspecified) | 0 | - | 0 | - | 0 | -
COc1ccc(S[C@]2(C(=O)N3CCCC3)CC(=O)N(c3ccccc3OC)[C@@H]2c2ccc(OC)cc2)cc1 | - | - | 0 | - | - | -
COc1ccc(C2Nc3cc(OC)ccc3-n3cccc32)cc1 (stereo unspecified) | 34 | 0 | 0 | 0 | 0 | 0
Cn1cnc([N+](=O)[O-])c1S(=O)(=O)Oc1ccc(Cl)cc1 | 0 | 0 | 0 | 233 | 0 | -
C#CCOCCOCCOCCNc1nc(N2CCN(C(=O)[C@H]([C@@H](C)CC)n3cc(CCC(=O)O)nn3)CC2)nc(N2CCN(C(=O)[C@H](CCCCN)n3cc(CCCC)nn3)CC2)n1 | 0 | 0 | 0 | 0 | 0 | -
Cc1c(NC(=S)N/N=C/c2ccc([N+](=O)[O-])cc2O)c(=O)n(-c2ccccc2)n1C | 48.1 | 0 | 0 | 0 | 0 | 0
CC1COCC(C)N1S(=O)(=O)c1ccc2c(c1)CCN2C(=O)C1CCC1 (stereo unspecified) | - | - | 0 | - | - | -
COc1cnc(-c2ccccn2)nc1NC(C)C | 0 | 0 | 0 | - | 46 | 0
N#Cc1c(C(F)(F)F)cc(C2CC2)[nH]c1=O | 0 | 0 | 0 | 0 | + | 0
O=C1NC(=S)N/C1=C/c1cccnc1 | 45.0 | 0 | 0 | 0 | 0 | 0
O=C(Cc1cccs1)N/N=C\c1ccccc1 | - | - | 0 | - | - | -
Cc1ccc(-c2c(NC(=O)c3cccc(C)c3)nc3ncccn23)cc1 | - | - | 0 | - | - | -
SMILES | GDH-TPI counter | PrP 5UTR inh | PrPC surface inh | PfHsp40 yeast | Mtb FBA inh | BJeLR lethal
CC(=O)NC(c1cccs1)c1cc([N+](=O)[O-])c2cccnc2c1O (stereo unspecified) | 0 | 0 | 0 | 243 | 0 | 0
CCCNC(=O)C1(C)CCN(Cc2csc3ccccc23)C1 (stereo unspecified) | 0 | - | 0 | - | 0 | -
Cc1c2c(n3c(nc4ccccc43)c1C#N)N(CCN1CCOCC1)CC2 | 0 | 0 | 0 | 0 | + | 0
Cc1cc(OCC(=O)OC(C)(C)C)c2c3c(c(=O)oc2c1)CCC3 | 0 | 0 | 0 | 0 | 0 | 0
COc1cccc(-c2c(C(=O)N/N=C/c3sccc3C)nnn2-c2nonc2N)c1 | 34.8 | 0 | 0 | 0 | 0 | 0
CSCCCNC(=O)CN1C(=O)C2CCCCN2C(=O)c2ccccc21 (stereo unspecified) | - | - | 0 | - | - | -
COCCCN1C(=O)C(CC(=O)NC2CCCCC2)CC(C(=O)N2CCCCCC2)=C1C (stereo unspecified) | - | - | 0 | - | - | -
Cc1cc(=O)oc2cc(O)ccc12 | 0 | 0 | 0 | 0 | + | 0
C=C(C)Cn1c(SCC(=O)N/N=C(\C)c2ccc([N+](=O)[O-])cc2)nnc1-c1ccc(Br)cc1 | - | - | 0 | - | - | -
NC(=O)c1ccccc1OCc1cccc2ccccc12 | 0 | 0 | 0 | 0 | 0 | 0
COc1ccc2[nH]c3c(=O)n(CCc4ccccc4)cnc3c2c1 | 0 | 0 | 0 | 0 | 94.7 | 0

Compound activity from PubChem BioAssay.
